Measured values as given in PubChem BioAssay (NCI).
About 83,000 compounds went through this panel and 20% of them were active in at least one assay; those are over-represented in the sample as a whole.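 A percent growth of 40 corresponds to 60% growth inhibition; 0 means no net growth; -100 means all cells died. Active threshold: below 10.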 Unmarked numbers belong to inactive results. Active and inactive are the calls of the source.

system: SNB-75 CNS; assay: NCI-60 one-dose screen, 48 h (100 = growth as untreated, 0 = no growth, -100 = all killed); conditions: 10 µM unless noted
Method: Growth inhibition of the SNB-75 human tumor cell line is measured as a screen for anti-cancer activity. Cells are grown in 96 well plates and exposed to the test compound for 48 hours. Compounds are tested at a single concentration, which is 10^-5 M for most compounds. The reported endpoint is percent growth (GI% or GIPRCNT), where numbers from 0 - 100% represent growth inhibition, and numbers from -100% - 0 represent cell death. For example, a value of 40 represents 60% growth inhibition. A value of 0 means no net growth occurred over the course of the experiment. A value of -40 indicates 40% of cells at the beginning of the experiment died by the end of the experiment. A value of -100 means all cells are dead at the end of the experiment.
NCI-60 Human Tumor Cell Lines Screen was performed using the standard one-dose NCI protocol, which is described in more detail at https://dtp.cancer.gov/discovery_development/nci-60/default.htm.
Compounds with GIPRCNT values below 10 were considered active. Activity score was based on GIPRCNT using the following formula: […]
Score is 0 for GIPRCNT values of 100 or above, 50 for GIPRCNT values of 0, and 100 for GIPRCNT values of -100.

| SMILES | growth |
| --- | --- |
| O=S(=O)(Nc1cc(Sc2nc3ccccc3s2)c(O)c2ccccc12)c1ccc2ccccc2c1 | 88.2% |
| CCOC(=O)/C=C1\S/C(=N\Nc2cc(=O)[nH]c3ccc(Br)cc23)N(c2ccccc2)C1=O | 80.4% |
| CC12OC(CC(O)C1O)n1c3ccccc3c3c4c(c5c6ccccc6n2c5c31)C(=O)N(CCN1CCCC1)C4=O (stereo not given) | 10.2% |
| C=CN(C(=O)N1CCN(c2cc3c(cc2F)c(=O)c(C(=O)O)cn3C2CC2)CC1)c1nc(-c2ccc(Cl)cc2)cs1 | 80% |
| Cn1cc(-c2csc(-c3cn(C)c4ccccc34)n2)c2cnccc21 | 104% |
| Cc1cc(C)c2c(c1)N(C)c1ncnc(-n3c(C)nc4cc(C)ccc43)c1CC2C (stereo not given) | 29.4% |
| Nc1ncnc2c1N=C(c1ccc(Cl)cc1)CC(c1cccc(Nc3ccnc4cc(Cl)ccc34)c1)N2 (stereo not given) | 60.4% |
| CCn1cc(C(=O)N/N=C/c2ccccc2)c(=O)c2cc(F)c(N3CCNC(C)C3)c(F)c21 (stereo not given) | 92.8% |
| CC/C(=C(/c1ccc(O)cc1)c1ccc(OCCN2CCCCC2)cc1)c1ccc(OC)cc1 | 74.1% |
| CCn1cc(Cc2cc(C(=O)Nc3cc4cc(OC)c(OC)cc4c(C)n3)ccc2Cl)cn1 | 36% |
| COc1ccc(-c2cc(C(=O)N3N=C(c4ccc(N)cc4)CC3c3ccc(Cl)cc3)c3ccccc3n2)cc1 (stereo not given) | 5.79% (active) |
| CC(C)(C)c1ccc(S(=O)(=O)Oc2ccc(-c3sc4cc(OS(=O)(=O)c5ccc(C(C)(C)C)cc5)ccc4c3C(=O)c3ccc(OCCN4CCCCC4)cc3)cc2)cc1 | 56.6% |
| O=C1CCCCN1c1ccc(C2=NCCCN2)cc1 | 55% |
| COCCn1cc(-c2nc(-c3cc4cccnc4n3C)cs2)c2ccccc21 | 61.3% |
| COC(=O)/C=C1/SC(=Nc2ccc(F)cc2)N(CCc2c[nH]c3ccc(O)cc23)C1=O | 43.2% |
| CCN1CCN(CCNc2nccc(-c3c(-c4ccc(F)c(O)c4)nc4occn34)n2)S1(=O)=O | 83.5% |
| CCOC(=O)CC1CSC(N/N=C/c2ccc(F)c(Br)c2)=N1 (stereo not given) | 109% |
| COCCn1cc(-c2csc(-c3c[nH]c4ccc(F)cc34)n2)c2cccnc21 | 39.7% |
| CCCC(O)Cn1ncc(C(=O)OCC)c1NC(=O)NCc1cccc(C(F)(F)F)c1 (stereo not given) | 101% |
| COc1ccc(-c2cc(-c3cn(-c4cccc(Cl)c4)nc3-c3ccc(OC)cc3)on2)cc1 | 99.2% |

| SMILES | growth |
| --- | --- |
| CCCCCCCCCCOC(=O)c1nn(C(C)=O)c2cc(C)c(C)cc12 | 115% |
| CCN(CC)CCCC(Cc1ccccc1)Nc1c2ccc(Cl)cc2nc2ccc(OC)cc12 (stereo not given) | 10.6% |
| O=C(NCCN1CCOCC1)OCc1ccc2c(Cl)cc(Cl)c(O)c2n1 | 71.2% |
| O=C1O[C@@H](c2ccccc2Cl)[C@@H]2c3cc4c(cc3CCN12)OCO4 | 91.7% |
| O=C(c1cccc(N2CCOCC2)n1)c1c[nH]c2ccccc12 | 82% |
| O=C(O)c1cn(C2CC2)c2cc(N3CCN(C(=O)N4CCOCC4)CC3)c(F)cc2c1=O | 98.1% |
| CCC(C)(C)c1ccc(Nc2ccc(Nc3ccc(C(C)(C)CC)cc3)cc2)cc1 | 93% |
| Nc1c(Br)cc2c(c1Br)Cc1cc([N+](=O)[O-])ccc1-2 | 75.3% |
| COc1cc2ncnc(Nc3ccc(S(=O)(=O)Nc4nccs4)cc3)c2cc1OCCCN1CCCC1 | 93.8% |
| NCCCNc1nc2ccccc2c2c(=O)c3cc(Cl)ccc3sc12 | 47.9% |
| Cc1cc(=O)oc2cc(Oc3nc(Br)cn4c(Br)cnc34)ccc12 | -2.07% (active) |
| C/C=C1/CN(CCCCC)CC[C@H]1C(=O)c1cc2ccccc2[nH]1 | 76.4% |
| O=C(Nc1cccnc1Nc1ccccc1)c1cn(Cc2cccc(Oc3ccccc3)c2)nn1 | 47.6% |
| Cn1c(=O)c2[nH]c(SC/C(=N/O)c3ccc(Br)cc3)nc2n(C)c1=O | -27.2% (active) |
| CC(C)(Sc1cc(C(C)(C)C)c(O)c(C(C)(C)C)c1)Sc1cc(C(C)(C)C)c(OC(=O)CCC(=O)O)c(C(C)(C)C)c1 | 94.2% |
| C/C(=C(\c1ccc(OCCN2CCCCCC2)cc1)c1ccc(OC(=O)c2ccccc2)cc1)c1ccc(Cl)cc1 | 73.7% |
| C=C(C)[C@@H]1CC[C@]2(C(=O)N3CCNCC3)CC[C@]3(C)[C@H](CC[C@@H]4[C@@](C)(CCC(=O)N5CCNCC5)[C@H](C(=C)C)CC[C@]43C)[C@@H]12 | 86.3% |
| CCCCCCCCn1ccc2cc(NC(=O)CN=[N+]=[N-])ccc21 | 99.6% |
| CCOc1ccc(/C=C/C(=O)c2cccc(OCCCOc3cccc(C(=O)/C=C/c4ccc(OCC)cc4)c3)c2)cc1 | 83.9% |
| CCN(CC)CCn1c2ccc(OC)cc2c2sc3cc(O)ccc3c(=O)c21 | 78.8% |
